# Shown are actives, neighbours in structure and some others; about 5.5% of the full set was active somewhere.
# Giardia killer – Giardia lamblia killing | Giardia lamblia trophozoite viability | activity change, % at 7.66 µM, hits read low | 340,000 compounds, 0.15% hits; in the data active = activity change below about -80%; inconclusive = between about -30% and that limit;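 also: parasites exposed to compound for two days anaerobically before the ATP read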
#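 Viability, read as ATP luminescence: trophozoites at 100 cells/well, compound added, 48 hrs anaerobic at 37 deg C, then 15-30 min room-temperature development before reading.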
# ELG1 DNA repair – ELG1-dependent DNA repair inhibition | HEK293T ELG1-luciferase reporter, luminescence, 16 h; DNA damage induced by 5-fluorouridine | Potency, µM (series often up to 46.1 µM), without a hit: at the highest dose activity change, negative = inhibition, most hits filed as inhibitors | 330,000 compounds, 2.3% hits | AID 504467; also: potency is read from the fitted curve at half-maximal effect; nearly all actives have a fitted effect of over 55% in size
#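 5-Fluorouridine DNA damage + compound/DMSO, 2,000 cells/well, 16 h, 37 °C/5% CO2. ONE-Glo, 30 min RT, luminescence. Readout = decrease in reporter signal.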
# Sfp PPTase inh – Sfp phosphopantetheinyl transferase inhibition | Q9F4F7 | Biochemical Sfp PPTase activity, qHTS | Potency, µM, inactives show largest response in the series, negative = inhibition, actives largely listed as inhibitors | 310,000 compounds, 3.5% hits | AID 1490;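 also: the enzyme is Sfp with the accession as filed and its product quenches rhodamine fluorescence; potency is read from the fitted curve at half-maximal effect; 0% = enzyme reaction without inhibitor and -100% = no enzyme wells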
#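 Reaction rates are the 30-min fluorescence difference (ex 525, em 598 nm) in wells containing 15 nM Sfp, 5 uM rhodamine-CoA and 12.5 uM BHQ-2-YbbR at pH 7.6 with 10 mM MgCl2.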
# Coupling enz – counter-screen for Giardia aldolase inhibitors: coupling enzyme system. coupling enzyme system counterscreen, AmpLite Red fluorescence. activity change, negative = inhibition, % at 58.2 µM, hits read low. 290,000 compounds, 0.67% hits. AID 2472; in the data active = activity change below about -30%
#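 Counterscreen of the coupled detection system alone, without aldolase: glyceraldehyde-3-phosphate coupling enzymes plus AmpLite Red readout. Compounds at 57.5 uM final, 10 min RT preincubation, 20 min RT reaction, fluorescence 525/598 nm.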
# Numbers without * were called inactive; u = inconclusive; x = no result given; ! = repeats disagree. Unless noted, calls follow the shape of the dose curve; as a rule, active = well fitted curve in the direction sought with a large enough effect; inconclusive = small, poorly fitted or top-dose-only effect, or another doubt; inactive = no such curve, though single readings can be large; an effect the other way counts as inactive or inconclusive. Unless noted, % is scaled to controls: 0 for no effect and ±100 for the full control effect.
SMILES,Giardia killer,ELG1 DNA repair,Sfp PPTase inh,Coupling enz
C=CC(C)(C)c1[nH]c2ccccc2c1C1=C(O)C(=O)C(c2c[nH]c3c(CC=C(C)C)cccc23)=C(O)C1=O,x,x,-24%,9
CC(C)N=C1NN=C(c2cccs2)CS1,14,u,-21%,4
O=[N+]([O-])c1cncn1CCN1CCOCC1,-91*,x,x,x
OCCCCNc1cccc2ccccc12,-2,14%,-25%,-41*
Cc1cccc(N2CCN(C(=O)CNC(=O)c3cccc([N+](=O)[O-])c3)CC2)c1C,13,18µM*,-6%,-1
O=C(Nc1ccc(F)cc1F)c1cccc(C(=O)Nc2ccc(F)cc2F)n1,18,16µM*,-8%,-2
Cc1ccc(SCCNC(=O)c2ccc(C)c(S(=O)(=O)Nc3ccccc3C)c2)cc1,-9,2.9µM*,24%,0
CCN(CC)C(=O)[C@H]1C[C@H](CC(=O)NCCC2=CCCCC2)C(=O)N2CCc3c([nH]c4ccc(Cl)cc34)[C@]12C,-9,u,x,x
CCCc1ccc(OCc2ccc(C(=O)N3CCN(c4ccccn4)CC3)o2)c(OC)c1,16,16µM*,-22%,3
C[C@H](NC(=O)CNC(=O)[C@@H](NC(=O)[C@H](Cc1ccccc1)NC(=O)CNC(=O)CNC[C@@H](N)Cc1ccccc1)[C@@H](C)O)C(=O)N[C@@H](CCCN=C(N)N)C(=O)N[C@@H](CCCCN)C(=O)N[C@@H](CO)C(=O)N[C@@H](C)C(=O)N[C@@H](CCCN=C(N)N)C(=O)N[C@@H](CCCCN)C(N)=O,x,x,13%,2
O=C(O)c1cccc(CN2C(=O)S/C(=C/c3cccc([N+](=O)[O-])c3)C2=O)c1,2,-12%,71µM*,12
CCOC(=O)c1cc2c(N)c(C(=O)c3ccc(Br)cc3)sc2[nH]c1=O,u,-1%,28µM*,0
O=C1CC(c2ccc(O)c(O)c2)Oc2cc(O)cc(O)c21 (stereo not given),8,-5%,-22%,-2
O=C(Nc1ccc(Cl)cc1)Nn1cnnc1,-20,6%,-1%,1
N#Cc1c(-c2ccccc2)cc(C2CC2)nc1SCC(=O)O,6,2%,-18%,20
COC(=O)[C@@]1(Cc2ccc(F)cc2)[C@H]2c3cc(C(=O)N(C)C)n(C)c3C[C@H]2CN1C(=O)c1ccccc1,x,x,6%,-3
COc1ccc(-n2nc3cc(C)c(N)c(Br)c3n2)cc1,-22,u,40µM*,-50*
CC(=O)C1=C(O)C(=O)N(CCO)C1c1ccccc1 (stereo not given),-25,10%,18%,-1
O=S(=O)(c1ccccc1)N1CCC2(CCN(C(c3ccccc3)c3ccccc3)CC2)CC1,x,x,18%,-1
O=C(c1ccc(CNS(=O)(=O)c2ccccc2)cc1)N1CCN(c2ccccn2)CC1,-5,17%,16%,-5
COc1ccc(C(=O)/C=C/Nc2ccc(S(=O)(=O)Nc3cccc(C(C)=O)c3)cc2)cc1,-7,23µM*,0%,-5
CCN(CC)C(=O)[C@H]1C[C@H](CC(=O)NCc2ccc(OC)c(OC)c2)C(=O)N2CCc3c([nH]c4cc(-c5ccco5)ccc34)[C@]12C,5,23µM*,x,x
CN=C1C=CC(=C(c2ccc(N(C)C)cc2)c2ccc(N(C)C)cc2)C=C1,x,x,45µM*,x
CC1CCN(C(=O)CSc2nnc(CN3CCOCC3)n2-c2ccccc2)CC1,-6,11%,71µM*,2
Nc1ccccc1NC1=CC(=O)CC(c2ccco2)C1 (stereo not given),-30,29%,8.9µM*,-10
SMILES,Giardia killer,ELG1 DNA repair,Sfp PPTase inh,Coupling enz
Cc1sc(NC(=O)COc2ccccc2)c(C#N)c1C,-3,u,22µM*,1
COc1ccc(OCC(=O)c2c(O)c3ccccc3oc2=O)cc1,-16,-11%,20µM*,2
CCOC(=O)c1sc2nc(C)nc(NCc3ccc(F)cc3)c2c1C,-7,7.3µM*,-21%,-2
Cc1ccc(S(=O)(=O)N(CC(=O)NCc2ccco2)C2CCCCC2)cc1,13,-22%,-15%,1
N=C1/C(=C\c2ccc(-c3ccc(C(=O)O)cc3)o2)C(=O)N=C2SC=C(c3ccccc3)N12,-10,4%,32µM*,-6
CCN(CC)CCOc1ccc(/C(=C(/Cl)c2ccccc2)c2ccccc2)cc1,-5,-13%,u,0
CCN(CC)S(=O)(=O)c1cccc(-c2nnc(SCC(=O)NC)n2N)c1,7,21%,6%,0
Cc1ccc(C)c(CN2CCCNC2=O)c1,-22,23%,50µM*,0
CCOC(=O)C1=C(C)NC(=S)NC1c1ccc(-c2cccc(Cl)c2C)o1 (stereo not given),5,21µM*,56µM*,0
CSc1ccc(NC(=O)NCCCN2CCC(Cc3ccccc3)CC2)cc1,24,0%,-8%,1
Cc1ccc(NS(=O)(=O)c2ccccc2)c2c1CC(C)(C)O2,-18,3%,-7%,-46*
COc1cccc(C2C(C(=O)/C=C/c3ccco3)=C(O)C(=O)N2CCN2CCOCC2)c1 (stereo not given),1,3%,u,-33*
Cc1ccc(C2=NN(C(=O)c3ccccc3F)C(c3ccccc3F)C2)cc1 (stereo not given),3,u,50µM*,-1
Cc1c(C(=O)N2CCN(C(c3ccccc3)c3ccccc3)CC2)oc2ccccc12,u,17%,x,x
CN(C)/C=C\C(=C/C(=O)C(F)(F)F)Nc1ccccc1Oc1ccccc1,1,u,45µM*,-6
CCOc1ccc(OCC(=O)c2c(O)c3ccccc3oc2=O)cc1,1,14%,28µM*,-2
COc1ccc2c(c1OC)C(=O)OC2c1ccc(O)cc1 (stereo not given),46,x,x,x
N#CC1=C2SCN(c3ccccc3)CN2C(=O)CC1c1cccs1 (stereo not given),-3,1%,0.79µM*,-17
CC(Oc1ccc(Br)cc1)C(=O)N(C)CC(=O)Nc1ccc(N2CCOCC2)cc1 (stereo not given),14,-11%,x,x
CC(Nc1cc(N2CCN(S(C)(=O)=O)CC2)ccc1[N+](=O)[O-])c1ccccc1 (stereo not given),13,-27%,-2%,-19
COc1ccccc1-n1nnnc1SCC(=O)Nc1ccccc1,13,-9%,5%,3
CSCCC(NS(=O)(=O)c1ccccc1)C(=O)Nc1nccs1 (stereo not given),-9,u,x,x
CC(C)c1ccc(NC(=O)COC(=O)[C@@H]2CCCN2C(=O)c2cccs2)cc1,-10,u,x,x
CCCCCCCC(=O)OCCOC(=O)CCCCCCC,x,x,16%,6
CCOc1cc(N2CCOCC2)c(OCC)cc1NC(=O)Cc1cccc(OC)c1,-4,u,9%,-1
SMILES,Giardia killer,ELG1 DNA repair,Sfp PPTase inh,Coupling enz
Nc1ncnc(NCc2ccccc2)c1[N+](=O)[O-],-2,10µM*,12%,3
COCCn1c(=NC(=O)CCS(=O)(=O)c2ccccc2)sc2cc(F)ccc21,0,-13%,-2%,x
CCC(=O)Nc1ccc(C(=O)COC(=O)c2nc3nccc(C)n3n2)cc1,-8,18%,x,x
O=C(Cn1cc(S(=O)(=O)Cc2ccccc2F)c2ccccc21)N1CCOCC1,3,8%,-16%,x
COc1ccc(NC(=O)c2oc3ccccc3c2NC(=O)c2ccco2)cc1,5,10µM*,-3%,-4
Cc1nnc(SCC2=C(C(=O)O)N3C(=O)C(NC(=O)Cn4ncc(Cl)c4C)C3SC2)s1 (stereo not given),-8,10%,28µM*,-4
Cc1ccc(S(=O)(=O)N2CCN(C(=O)CCOc3cc(C)ccc3C)CC2)cc1,-5,u,x,x
Oc1ccc(Br)cc1-c1nc2cnccn2c1NC1CCCCC1,4,-11%,7%,0

# High-throughput results (PubChem)
